Bioassay records as filed in PubChem BioAssay.
mHTT-CaM PPI inh = disrupts binding of mutant huntingtin to calmodulin; P42858; AlphaScreen His-mHTT/GST-CaM binding, luminescence; inhibition, % at 15 µM; 190,000 tested, 3.6% active; AID 1671202
Target sequence (P42858 whole entry, looked up, change not shown): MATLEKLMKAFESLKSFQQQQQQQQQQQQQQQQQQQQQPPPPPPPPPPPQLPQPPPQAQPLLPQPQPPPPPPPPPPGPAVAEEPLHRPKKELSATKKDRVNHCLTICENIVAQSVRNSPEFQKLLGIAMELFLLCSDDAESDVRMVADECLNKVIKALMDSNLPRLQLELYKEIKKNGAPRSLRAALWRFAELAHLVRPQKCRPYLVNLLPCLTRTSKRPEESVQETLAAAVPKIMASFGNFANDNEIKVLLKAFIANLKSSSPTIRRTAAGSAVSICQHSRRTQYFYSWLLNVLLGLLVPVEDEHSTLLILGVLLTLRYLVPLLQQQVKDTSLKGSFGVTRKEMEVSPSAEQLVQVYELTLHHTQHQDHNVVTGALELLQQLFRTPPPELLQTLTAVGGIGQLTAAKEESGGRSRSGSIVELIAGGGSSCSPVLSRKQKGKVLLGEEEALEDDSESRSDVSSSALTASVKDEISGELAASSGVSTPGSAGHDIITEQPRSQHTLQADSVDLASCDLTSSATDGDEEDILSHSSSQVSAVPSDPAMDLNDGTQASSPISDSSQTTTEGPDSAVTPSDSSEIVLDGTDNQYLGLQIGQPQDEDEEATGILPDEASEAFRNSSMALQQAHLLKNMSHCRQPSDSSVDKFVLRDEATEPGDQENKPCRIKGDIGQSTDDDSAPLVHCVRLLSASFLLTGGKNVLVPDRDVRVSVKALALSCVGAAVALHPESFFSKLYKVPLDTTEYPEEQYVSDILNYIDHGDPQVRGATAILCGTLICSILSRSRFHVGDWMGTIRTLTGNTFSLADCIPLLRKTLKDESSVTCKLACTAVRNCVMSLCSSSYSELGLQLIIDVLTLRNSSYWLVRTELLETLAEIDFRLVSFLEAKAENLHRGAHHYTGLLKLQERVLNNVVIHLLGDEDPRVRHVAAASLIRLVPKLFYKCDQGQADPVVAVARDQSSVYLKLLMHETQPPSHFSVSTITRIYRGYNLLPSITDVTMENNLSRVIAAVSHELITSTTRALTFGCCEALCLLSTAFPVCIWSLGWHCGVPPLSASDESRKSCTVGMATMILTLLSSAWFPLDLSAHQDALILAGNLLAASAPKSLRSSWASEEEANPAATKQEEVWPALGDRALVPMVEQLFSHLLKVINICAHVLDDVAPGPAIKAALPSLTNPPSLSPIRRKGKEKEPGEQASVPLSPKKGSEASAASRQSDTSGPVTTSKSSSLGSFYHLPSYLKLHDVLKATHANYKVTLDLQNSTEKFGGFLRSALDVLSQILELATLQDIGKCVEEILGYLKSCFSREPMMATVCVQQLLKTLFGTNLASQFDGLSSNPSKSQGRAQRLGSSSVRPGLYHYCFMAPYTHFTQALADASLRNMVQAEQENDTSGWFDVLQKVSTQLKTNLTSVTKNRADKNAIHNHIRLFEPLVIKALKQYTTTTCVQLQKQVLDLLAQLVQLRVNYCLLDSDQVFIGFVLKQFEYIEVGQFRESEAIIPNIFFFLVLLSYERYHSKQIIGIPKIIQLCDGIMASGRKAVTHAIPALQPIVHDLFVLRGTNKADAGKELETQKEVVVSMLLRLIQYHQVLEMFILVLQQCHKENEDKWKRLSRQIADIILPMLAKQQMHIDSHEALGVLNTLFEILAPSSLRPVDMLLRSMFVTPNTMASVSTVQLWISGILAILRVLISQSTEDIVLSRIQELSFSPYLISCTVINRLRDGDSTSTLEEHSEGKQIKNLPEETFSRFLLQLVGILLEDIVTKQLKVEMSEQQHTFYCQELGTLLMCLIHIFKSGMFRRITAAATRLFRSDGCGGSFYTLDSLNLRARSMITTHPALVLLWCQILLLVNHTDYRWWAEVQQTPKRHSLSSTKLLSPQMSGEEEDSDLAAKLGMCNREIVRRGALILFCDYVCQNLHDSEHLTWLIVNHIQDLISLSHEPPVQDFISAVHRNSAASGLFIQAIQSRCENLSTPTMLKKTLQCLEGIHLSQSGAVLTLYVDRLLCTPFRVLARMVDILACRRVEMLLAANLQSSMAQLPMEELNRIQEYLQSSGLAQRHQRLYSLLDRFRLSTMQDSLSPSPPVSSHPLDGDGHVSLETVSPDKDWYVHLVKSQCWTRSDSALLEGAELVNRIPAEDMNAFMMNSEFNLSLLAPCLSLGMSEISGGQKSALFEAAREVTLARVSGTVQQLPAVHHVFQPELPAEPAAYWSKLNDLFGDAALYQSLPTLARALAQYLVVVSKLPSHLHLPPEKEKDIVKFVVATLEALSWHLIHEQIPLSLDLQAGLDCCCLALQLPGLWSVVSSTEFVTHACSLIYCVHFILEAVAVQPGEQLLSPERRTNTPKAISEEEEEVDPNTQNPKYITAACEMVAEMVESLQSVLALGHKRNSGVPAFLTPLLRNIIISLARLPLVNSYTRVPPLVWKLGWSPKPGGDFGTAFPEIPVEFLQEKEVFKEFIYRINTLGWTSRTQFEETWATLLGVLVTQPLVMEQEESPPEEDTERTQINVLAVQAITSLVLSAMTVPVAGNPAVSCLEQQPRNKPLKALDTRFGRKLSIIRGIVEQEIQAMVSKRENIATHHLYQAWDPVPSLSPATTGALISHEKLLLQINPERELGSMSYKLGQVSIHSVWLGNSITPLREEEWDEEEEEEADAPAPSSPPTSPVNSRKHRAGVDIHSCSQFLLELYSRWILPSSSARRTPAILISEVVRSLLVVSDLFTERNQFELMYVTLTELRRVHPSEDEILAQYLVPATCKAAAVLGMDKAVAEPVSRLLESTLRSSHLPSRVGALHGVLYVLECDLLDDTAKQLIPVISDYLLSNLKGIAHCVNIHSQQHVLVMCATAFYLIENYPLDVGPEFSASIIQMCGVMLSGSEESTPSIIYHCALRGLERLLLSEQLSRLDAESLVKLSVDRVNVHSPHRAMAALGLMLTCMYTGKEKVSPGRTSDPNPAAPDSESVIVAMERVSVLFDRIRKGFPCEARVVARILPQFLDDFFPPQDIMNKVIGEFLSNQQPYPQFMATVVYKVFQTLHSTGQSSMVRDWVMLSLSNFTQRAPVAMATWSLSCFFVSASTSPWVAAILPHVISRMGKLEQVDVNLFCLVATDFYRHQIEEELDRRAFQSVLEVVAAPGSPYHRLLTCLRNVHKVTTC
Pf apPOL block = Pf-apPOL DNA polymerase inhibition. inhibition, % at 10 µM. 210,000 tested, 0.25% active. Recombinant Pf-apPOL, molecular beacon fluorescence, 1.5 h. AID 1794808
Hits are given with their value; 0 = inactive; - = not tested or not shown; + = active, no number. Only some compounds are listed: those with a hit (about 3.6% of all), similar ones and a draw of the others. Cut-off read from the data, not from the text of the source: active = inhibition above about 50%; inactive = the rest.

SMILES	mHTT-CaM PPI inh	Pf apPOL block
Cc1nnsc1C(=O)N1CCC(CNC(=O)C(=O)Nc2ccc3c(c2)OCCO3)CC1	0	0
O=C(Nc1ccc(Cl)cc1)N1CCN(Cc2ccccc2)CC1	0	0
O=C(NC1CCN(C(=O)C2CCC2)C1)C1CCCC1 (centres undefined)	0	0
CC(=O)N(C)c1ccc(N=C2C(=O)Nc3cc(Br)c(C)cc32)cc1	0	0
COc1ccccc1C(=O)NC(C)c1nc2ccccc2n1Cc1ccccc1F (centres undefined)	55	0
COc1ccc(NC(=O)c2cc(OC)c(OC)c(OC)c2)c([N+](=O)[O-])c1	0	0
CC(C)(C)c1cc(O)c(C(C)(C)C)cc1O	0	0
CCOc1cccc2nnc(NC(=O)c3ccc(C)cc3)n12	50.9	0
N#CC1=C2N=C(N)c3c(sc4c3CCCCC4)N2C2=C(C(=O)CCC2)C1c1cccnc1 (centres undefined)	61.0	0
CCCn1ccc2oc(C)c(C(=O)N3CCN(c4ccccc4)CC3)c2c1=O	0	0
C=CCOc1ccc(/C=C/C(=O)c2cccs2)cc1OC	0	0
COc1cc([N+](=O)[O-])cc(C=Nc2ccc3oc(-c4cccc(F)c4)nc3c2)c1O	0	0
Clc1nssc1=Nc1nc2ccccc2s1	0	0
CN(Cc1ccccc1)C(=O)c1ccc(-c2cccs2)nc1	0	0
Cc1ccc(C)c(-c2cncc(C(=O)NC(C)C)c2)c1	0	0
CCOc1ccccc1C(=O)N1CCC(c2nc(C3CC3)n[nH]2)CC1	0	0
Cc1c(C(=O)C=CN(C)C)sc2ccccc12	-	0
CN1C(=O)C(C)(C(=O)Nc2ccccc2F)Oc2cccnc21 (centres undefined)	0	0
CCCCNC(=O)CN1C(=O)/C(=C/c2ccc(C(F)(F)F)cc2)Sc2ccccc21	0	0
CC1CCN(CC(=O)N2N=C(c3ccccc3Cl)CC2c2cccn2C)CC1 (centres undefined)	83.6	0
Fc1cc(F)cc(CN2CCCN(c3ncccc3-c3nc(C4CC4)no3)CC2)c1	0	0
Cc1ccc(C2=NN(C(=O)CN(C)C(=O)C3CC3)C(c3ccccc3)C2)cc1C (centres undefined)	0	0
Cc1ccc(Nc2cc(C)nc(-c3ccccc3O)n2)cc1	0	0
Cn1ncc(N2CCCC(C(=O)NCCCN3CCCc4ccccc43)C2)cc1=O (centres undefined)	75	0
Cc1nn(Cc2ccc(Cl)cc2)c(C)c1NC(=O)c1noc2c1CCCC2	96	0
SMILES	mHTT-CaM PPI inh	Pf apPOL block
Cc1nc2ccccc2nc1N1CCN(C(=O)C(C)Cl)CC1 (centres undefined)	0	0
Nc1nc2ccccc2n1Cc1ccccc1	0	0
C[n+]1cc(-c2ccc3cccc([N+](=O)[O-])c3n2)cc2ccccc21	0	0
Cc1ccc(C(=O)Nc2cc3cc([N+](=O)[O-])ccc3oc2=O)cc1C	0	0
O=c1[nH]c2ccc(Br)cc2c(-c2ccccc2)c1C1=NOC(c2ccccc2)C1 (centres undefined)	0	0
CC(C)C(=O)NC(c1ccco1)c1cc(Cl)c2cccnc2c1O (centres undefined)	0	0
COc1ccc(-c2cc3c(=O)[nH]nc(SCc4cccc(Cl)c4)n3n2)cc1OC	0	0
COc1ccccc1NC(=O)CC(NCCCCCCN)C(=O)O (centres undefined)	0	0
COc1ccc(Cl)cc1NC(=O)C(Cc1ccccc1)N1C(=O)C2C3C=CC(C3)C2C1=O (centres undefined)	51.0	0
COc1ccc([C@H]2C[C@H](O)[C@@H](n3cc(-c4ccc(F)cc4)nn3)CN2CC2CCCCC2)cc1	69	0
O=C(Nc1cccc(Br)c1)c1ccc2nc(N3C(=O)CCC3=O)sc2c1	55	0
COc1ccc(CNC(=O)c2cc3c(n2C)CCN(Cc2ccc(F)cc2)C3)cc1	0	0
O=c1c(NCc2ccccc2Cl)nc2ccncc2n1Cc1ccccc1	0	0
COc1ccc(-c2csc(Nc3ccc(S(N)(=O)=O)cc3)n2)cc1	52	0
CCCC1=NN2C(=N)/C(=C/c3ccc(OC)c(OC)c3OC)C(=O)N=C2S1	0	0
COc1cccc(-c2nnc3n2N=C(c2ccc(O)c(O)c2)CS3)c1	52.0	0
Fc1ccc(-c2nc(-c3ccc(-n4ccnc4)nc3)no2)cc1	0	0
O=C1/C(=C/c2ccc(Br)o2)CC/C1=C\c1ccc(Br)o1	96	0
N#CC1=C(N)C(C#N)(C#N)C(c2ccc(I)cc2)C=C1C1CC1 (centres undefined)	58	0
O=C1/C(=C/c2c[nH]c3ccccc23)Sc2ccccc21	0	0
O=C(NCc1cccnc1)c1ccc(-c2ccc(Br)cc2)o1	0	0
COc1cccc(CN2C(=O)CN(CC(=O)O)C(=O)C2c2ccccc2F)c1 (centres undefined)	0	0
COCCN=C1Nc2ccccc2NC12CCCN(C(=O)c1cc(-c3ccccc3)n[nH]1)C2 (centres undefined)	67	0
CCCCNC(=O)C1(S(=O)(=O)c2ccc(Cl)cc2)CC1	0	0
Cc1[nH]nc(-c2ccccc2)c1Br	0	0
SMILES	mHTT-CaM PPI inh	Pf apPOL block
CC(C)C(=O)N(C)CC(=O)N1N=C(c2cccn2C)CC1c1ccc(Cl)cc1 (centres undefined)	78	0
CCCN1CCN(C(=O)c2cc3c(s2)CCN(C(=O)c2ccccc2)C3)CC1	0	0
CCOC(=O)c1ccc(NC(=O)CN2CCN(c3ccc(OC)cc3)C2=O)cc1	0	0
CSc1ccc(C2Nc3ccccc3NC3=C2C(=O)CC(c2ccccc2)C3)cc1 (centres undefined)	0	0
CCN1c2ccc(F)cc2C(=O)NC12CCN(C(=O)c1cc(F)cc(F)c1)CC2	0	0
COc1ccccc1NC(=O)N1CCC2(CC1)Nc1ccccc1-n1cccc12	0	0
COC(=O)c1c(C)oc(C)c1S(=O)(=O)NCc1ccc2c(c1)OCO2	-	0
CCCCC[C@H](C)N1C[C@H](COCc2ccccc2)Oc2cc(N3CC[C@H](N(C)C)C3)ccc2S1(=O)=O	0	0
CCNC(=O)c1ccccc1-c1ccccc1C(=O)O	0	0
COC(=O)c1cnc2nc(C)ccc2c1Nc1ccc(C)c(Cl)c1	78	0
COc1ccc(CCS(=O)(=O)NCC2CCN(C3CCCC3)CC2)cc1	0	0
CCOc1ccc(CNS(=O)(=O)c2ccc3[nH]c(=O)sc3c2)cc1OC	0	0
Cn1c(=O)c2c(-c3ccccc3)n(-c3ccccc3O)cc2n(C)c1=O	0	0
CCOc1ccccc1NC(NC(=O)c1ccco1)C(=O)c1ccc(Cl)cc1 (centres undefined)	0	0
COc1ccc(C(CC(=O)N2CCCC2)c2c(OC)cc(OC)c3c(-c4ccccc4)cc(=O)oc23)cc1 (centres undefined)	81	0
Cc1noc(-c2nn(C)c3c2CN(C(=O)Nc2ccc(Cl)cc2)CC3)n1	58	0
Cc1ccc2n1CCN(C(=O)NCc1ccccc1)C2C(C)C (centres undefined)	0	0
O=C(c1ccccc1)N1CCC(CCNS(=O)(=O)c2ccccc2)CC1	50.3	0
O=C(NC1CCCCC1)C1CC(=O)N(CCc2c[nH]c3ccc(Cl)cc23)C1 (centres undefined)	0	0
Cn1nc(C(=O)NCc2ccc(F)cc2)c2c1CCN(C(=O)c1cccc(F)c1)C2	0	0
CCCCC(CC)CNC(CC(=O)Nc1cc(OC)ccc1OC)C(=O)O (centres undefined)	0	0
N#CC1=C(N)SC(N)=C(C#N)C1c1ccc(-c2ccccc2)cc1	52	0
O=C(CCSc1ccccc1)N1CCN(c2ccc(-c3ccccn3)nn2)CC1	100	0
Fc1ccc(-c2csc(Nc3ccc(Oc4ccccc4)cc3)n2)cc1	0	0
COc1cc(-c2nc3ccccn3c2N=Cc2ccc(F)cc2)ccc1O	79.0	0
O=C(NCCCn1ccnc1)c1cc(-c2ccc(Cl)s2)nc2ccccc12	50.0	0
COc1ccc(C(=O)N2CC(=O)Nc3ccc(C)cc3C2c2ccc(F)cc2)cc1OC (centres undefined)	0	0
COc1ccc(Cl)cc1S(=O)(=O)NCC(c1cccn1C)N1CCCC1 (centres undefined)	0	0
